Records with an inconclusive call do not appear. Entries that show only a call come without a potency. The source made the active and inactive calls. The call rests on the fitted dose curve; in most records, active means well fitted inhibition curve with a large enough effect; inconclusive means small, poorly fitted or top-dose-only effect; inactive means flat fitted curve, though single readings scatter.
These molecules were tested against Calcium and integrin-binding protein 1 (Homo sapiens) (UniProt Q99828) (assay: Primary qHTS for Identification of Calcium Integrin Binding Protein 1 (CIB1) Competitor (AID 1508620;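 further: GST tagged CIB1 binding a fluorescein labelled alphaIIb integrin peptide tracer; top concentration of the series differs between compounds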)). Details: CIB1-GST / FITC-alphaIIb peptide fluorescence polarization; series mostly up to 57.7 µM.
Source text: Assay Provider: Ulhas P. Naik, PhD Sidney Kimmel Medical College Thomas Jefferson University, Philadelphia, PA Primary function of platelets is to maintain hemostasis. At the site of vascular injury, platelets adhere to adhesive proteins such as collagen and von Willebrand factor. Adherent platelets are activated and generate soluble platelet agonists such as thrombin, ADP and thromboxane A2. Following exposure of circulating platelets to these agonists, results in platelet shape change, granule secretion and activation of platelet integrin alphaIIb-beta3. Ligand binding to activated integrin alphaIIb-beta3 triggers outside-in signaling, leading to platelet aggregation, stabilization of platelet plug, and clot retraction. Upon atherosclerotic plaque rupture also causes platelet plug formation, which underlies a number of cardiovascular diseases such as myocardial infraction and stroke. A number of anti-platelet drugs such as aspirin, clopidogrel, prasugrel, vorapaxar, and eptifibatide are currently available to prevent the thrombotic complications. However, these anti-platelet agents have several limitations including inherent variability in individual responses, developing resistance, and serious bleeding side effects. For these reasons they are not suitable for long-term protection. Based on the experiences with current anti-platelet drugs, it appears that the most useful therapeutic approach is to intersect the secondary responses such as integrin outside-in signaling or recruitment of platelets by TxA2 and secreted ADP. Compounds, which can largely preserve the primary hemostatic function of platelets but inhibit secondary response will be most desired therapeutic agents for treatment of cardiovascular disease. CIB1 is a calcium integrin binding protein, which specifically interact with the alphaIIb subunit of integrin alphaIIb-beta3. Binding of CIB1 to alphaIIb regulates the outside-in signaling in platelets, which is needed for thrombus stabilization and thrombus growth. […] Therefore, we propose that discovery of a small molecule that can prevent the association of CIB1 and alphaIIb-beta3 will be a potential anti-platelet agent that can block the thrombus formation without undue effect on hemostasis. Reference: [1] Naik MU, Nigam A, Manrai P, et al. CIB1 deficiency results in impaired thrombosis: the potential role of CIB1 in outside-in signaling through integrin alpha IIb beta 3. J Thromb Haemost.
PROTOCOL TABLES SEQUENCE No. (1, 2, 3, etc.); […] (e.g., Cells, Incubation, Reagent, etc.); VALUE and DESCRIPTION. 1; Reagent; 3 uL; Protein or buffer (4/3x) 2; Compound; 46 nL; Control inhibitor / compound library 3; Time; 15 min; Room temperature incubation 4; Reagent; 1 uL; Fluorescent labeled peptide (4x) 5; Time; 1000 rpm; Centrifuge 6; Time; 15 min; Room temperature incubation 7; Detection; Ex 480/ Em 540; ViewLux Fluorescence Read NOTES (numbers refer to sequence above) 1; Protein Mixture: C1B1-GST (final concentrations of 1 uM). […] 3; Room temperature incubation. 4; Fluorescent Labeled Peptide: FITC-aIIb (final concentration of 100 nM). Sequence of alphaIIb peptide: Acetyl-[…]-FITC (purity is 95.83%). 5; Centrifuge 1000 rpm (164 g) for 15 seconds. 6; Room temperature incubation. 7; ViewLux Fluorescent Polization Read: excitation = 480(20) / emission = 540(25) S and P; FITC Dichroic mirror.

Sequence of Calcium and integrin-binding protein 1 (Homo sapiens) (Q99828 whole entry, looked up): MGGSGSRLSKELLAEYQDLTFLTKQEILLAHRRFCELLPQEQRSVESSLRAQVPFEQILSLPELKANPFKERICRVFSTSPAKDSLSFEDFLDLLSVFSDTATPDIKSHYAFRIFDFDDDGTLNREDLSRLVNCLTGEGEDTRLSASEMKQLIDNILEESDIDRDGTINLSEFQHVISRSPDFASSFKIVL

| SMILES | Potency |
| --- | --- |
| CC(C(=O)O)c1ccc(-c2ccccc2)c(F)c1 (stereo not given) | inactive |
| COC(=O)C1=CO[C@@H](O)[C@@H]2C(CO)=CC[C@@H]12 | inactive |
| CCOC(=O)O[C@]1(C(=O)OCCl)CC[C@@H]2[C@H]3CCC4=CC(=O)C=C[C@]4(C)[C@@H]3[C@@H](O)C[C@@]21C | inactive |
| Clc1ccc(Cn2c(CN3CCCC3)nc3ccccc32)cc1 | inactive |
| O=C(NCCN1CCOCC1)c1ccc(Cl)cc1 | inactive |
| CC(C)C(=O)Nc1ncc(-c2cc(C(F)F)nn2-c2c(Cl)cccc2Cl)s1 | inactive |
| CCN(CC)CCNC(=O)c1ccc(N)cc1 | inactive |
| CN1[C@@H]2CCC[C@@H]1CC(NC(=O)c1nn(C)c3ccccc13)C2 (stereo not given in full) | inactive |
| CC(=O)N(C)C1(c2ccccc2)CCN(CCC[C@]2(c3ccc(Cl)c(Cl)c3)CCCN(C(=O)c3ccccc3)C2)CC1 | inactive |
| CO[C@@H](C(=O)N1Cc2[nH]nc(NC(=O)c3ccc(N4CCN(C)CC4)cc3)c2C1)c1ccccc1 | inactive |
| Cc1cccc(Nc2nc(-c3ccncc3)cs2)c1 | inactive |
| CC(C)(C)c1cc(C(=O)O)c(NC(=O)Nc2ccc3[nH]ncc3c2)s1 | inactive |
| COc1cc(N2CCC(N3CCN(C)CC3)CC2)ccc1Nc1ncc(Cl)c(Nc2ccccc2S(=O)(=O)C(C)C)n1 | inactive |
| C[N+]1(C)[C@@H]2CC(OC(=O)[C@H](CO)c3ccccc3)C[C@H]1[C@H]1O[C@@H]12 (stereo not given in full) | inactive |
| CC1(C)CCC[C@@]2(C)[C@@H]1CC[C@@]1(C)OC(=O)C[C@H]21 | inactive |
| Cc1nc(N)sc1-c1ccnc(Nc2ccc(N3CCOCC3)cc2)n1 | inactive |
| CC[C@@]1(O)C[C@H](O[C@H]2C[C@H](N(C)C)[C@H](O[C@H]3C[C@H](O)[C@H](O[C@H]4CCC(=O)[C@H](C)O4)[C@H](C)O3)[C@H](C)O2)c2c(cc3c(c2O)C(=O)c2c(O)cccc2C3=O)[C@@H]1C(=O)OC | inactive |
| OC[C@H]1O[C@@H](Oc2cc(O)cc(C=Cc3ccc(O)cc3)c2)[C@H](O)[C@@H](O)[C@H]1O | inactive |
| O=c1cc(-c2ccccc2)oc2cc(O)cc(O)c12 | inactive |
| O=c1c(-c2ccc(O)cc2)coc2cc(O[C@@H]3O[C@H](CO)[C@H](O)[C@H](O)[C@H]3O)ccc12 | inactive |

| SMILES | Potency |
| --- | --- |
| CCS(=O)(=O)N1CC(CC#N)(n2cc(-c3ncnc4[nH]ccc34)cn2)C1 | inactive |
| CC(C)(Cc1ccc2ccccc2c1)NC[C@@H](O)COc1cccc(Cl)c1C#N | inactive |
| O=C(O)c1ccccc1C(=O)Nc1ccc(-c2ccccc2)cc1 | inactive |
| CN(C)CCC=C1c2ccccc2COc2ccc(CC(=O)O)cc21 | inactive |
| Oc1ccc(C2=Cc3ccc(O)cc3OC2)cc1 | inactive |
| O=C(Nc1ccccc1Br)N[C@@H]1CCN(c2ccc(C(F)(F)F)cn2)C1 | inactive |
| NS(=O)(=O)c1cccc2c1C(=O)c1cccc(O)c1C2=O | inactive |
| Cc1ccc(C(C)(O)c2nc3ccccc3s2)c(C)c1 (stereo not given) | inactive |
| CC[C@@H]1C=C(C)C[C@H](C)C[C@H](OC)[C@H]2O[C@@](O)(C(=O)C(=O)N3CCCC[C@@H]3C(=O)O[C@H](C(C)=C[C@@H]3CC[C@H](Cl)[C@H](OC)C3)[C@H](C)[C@@H](O)CC1=O)[C@H](C)C[C@H]2OC | inactive |
| COc1ccc(-c2oc3c(CC=C(C)C)c(OC4O[C@H](CO)[C@@H](O)[C@H](O)[C@@H]4O)cc(O)c3c(=O)c2OC2O[C@@H](C)[C@H](O)[C@@H](O)[C@@H]2O)cc1 (stereo not given in full) | inactive |
| CC1(C)O[C@H]2C[C@@H]3[C@H]4CCC5=CC(=O)C=C[C@]5(C)[C@@]4(F)[C@@H](O)C[C@]3(C)[C@]2(C(=O)CO)O1 | inactive |
| CCn1c(C(=O)N(C2CC2)C2CC2)cc2c3c(ncn3C)c(Nc3cc(C)n(C)n3)nc21 | inactive |
| O=C(NCc1ccncc1)C12C[C@H]3C[C@@H](C1)CC(c1ccc(Cl)cc1)(C3)C2 | inactive |
| Nc1ncnc2c1nc(Cl)n2[C@@H]1O[C@H](CO)[C@@H](O)[C@@H]1O | inactive |
| Cc1ccccc1C(C(=O)NC1CCCCC1)N(C(=O)Cn1ccnc1C)c1cccc(F)c1 (stereo not given) | inactive |
| Nc1ncnc2c1ncn2[C@@H]1O[C@H](CO)C[C@@H]1O | inactive |
| O=C(O)C(O)Cc1ccc(O)c(O)c1 (stereo not given) | inactive |
| CC=C(C)C(=O)O[C@H]1C(C)=C[C@]23C(=O)[C@@H](C=C(CO)[C@@H](O)[C@]12O)[C@H]1[C@@H](C[C@H]3C)C1(C)C | inactive |
| COc1cc2ncnc(Nc3ccc(F)c(Cl)c3)c2cc1OCCCN1CCOCC1 | inactive |
| COCCOC(=O)C1=C(C)NC2=C(C(=O)CC(c3ccccc3OC)C2)C1c1cccc(O)c1 (stereo not given) | inactive |
